Experiment [1] in a line: NCI Yeast Anticancer Drug Screen. Data for the rad50 strain (AID 155).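 Also: 0% = growth of vehicle-only cultures of the same strain.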 As to conditions: S. cerevisiae rad50 strain growth inhibition, stronger effect = higher value; at 50.0 µM unless noted. An outline of the steps:
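DNA repair mutant yeast, compound exposure, growth read-out; inhibition is taken relative to vehicle.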

The nature of experiment [2]: NCI Yeast Anticancer Drug Screen. Data for the mec2-1 strain (AID 157). The note with it: S. cerevisiae mec2-1 strain, stronger effect = higher value; at 50.0 µM unless noted. In short, it runs like this: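 Strain: mec2-1 (DNA repair/cell cycle alteration). Compound exposure, then growth measured; inhibition expressed relative to vehicle.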
The nature of experiment [3]: NCI Yeast Anticancer Drug Screen. Data for the sgs1 mgt1 strain (AID 161).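 Also: 0% = growth of cultures given vehicle only.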 The note with it: S. cerevisiae sgs1 mgt1 strain, stronger effect = higher value; at 50.0 µM unless noted. In short, it runs like this: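 Read-out: growth inhibition vs vehicle controls. Cells: mutant yeast strain deficient in DNA damage repair.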
A short description of experiment [4]: NCI Yeast Anticancer Drug Screen. Data for the cln2 rad14 strain (AID 165).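 Also: 0% = growth equal to vehicle treated cultures.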 As to conditions: S. cerevisiae cln2 rad14 strain, stronger effect = higher value; at 50.0 µM unless noted. An outline of the steps:
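Compounds are applied to the cln2 rad14 yeast strain, and growth is then compared with that of vehicle-treated cultures to give inhibition.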

Experiment [5] in a line: NCI Yeast Anticancer Drug Screen. Data for the bub3 strain (AID 167). As to conditions: S. cerevisiae bub3 mutant strain, stronger effect = higher value; at 50.0 µM unless noted. In short, it runs like this:
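In this screen, a yeast mutant lacking normal mitotic checkpoint function is challenged with compound. Relative growth versus vehicle gives the inhibition value.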

Experiment [6] can be described thus: NCI Yeast Anticancer Drug Screen. Data for the mlh1 rad18 strain (AID 175). As to conditions: S. cerevisiae mlh1 rad18 strain growth inhibition, stronger effect = higher value; at 50.0 µM unless noted. An outline of the steps:
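Read-out is yeast growth inhibition, calculated against vehicle-only controls. The compound was applied to a strain engineered with DNA damage repair alterations.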

SMILES strings stand for the structures. Several values for one entry are separate records, joined by “and”; a condition that tells them apart may be missing. Equal entries are not always repeated. This is part of a sample that, as a whole, favours compounds with a hit. Of some 79,000 tested, about 15% had one in any assay. Values without a mark were called inactive. Activity calls are given as the source filed them. Rule as the data show it: active = growth inhibition above about 70%; inactive = the rest.

Take `CN1C(=O)N(c2cc(Cl)cc(Cl)c2)C(=N)C1=S`: the growth inhibition was 7.1% in experiment [1]; 1.75% in experiment [2]; 17.6% in experiment [3]; -3.1% in experiment [4]; 32.5% in experiment [5]; 37.5% in experiment [6].
Regarding `NCC(=O)c1ccc(CCC(=O)O)cc1`, the growth inhibition in experiment [1] is 3.1%; in experiment [2], -0.25%; in experiment [3], -0.75%; in experiment [4], 0.25%; in experiment [5], 6.3%; in experiment [6], 2.6%.
Consider `S=c1nc2ccccn2c(=S)n1-c1ccccn1`, for which the growth inhibition was 33.6% in experiment [1]; 23.9% in experiment [2]; 27.4% in experiment [3]; 0.5% in experiment [4]; 24.5% in experiment [5]; 57.9% in experiment [6].
As to `CCOC(CC(=O)NCCNC(C)=O)OCC`, the growth inhibition in experiment [1] is 38%; in experiment [2] it was 4.6%; in experiment [3], 7.2%; in experiment [4] it was 2.05%; in experiment [5], 18.4%; in experiment [6], 43.1%.
As to `Cc1cc(N(CCC#N)CCC#N)ccc1N=Nc1ccc(S(N)(=O)=O)cc1`, the growth inhibition in experiment [1] is -39.6%; in experiment [2], -9.45%; in experiment [3] it was -12.4%; in experiment [4] it was 3.65%; in experiment [5] it was 0.55%; in experiment [6] it was 0.8%.
Turning to `O=C1C(O)C(O)C(O)C(O)C1O` (stereo not given), the growth inhibition in experiment [1] is 22.7% and -14.6%; in experiment [2], 20.5% and -17.2%; in experiment [3], 3.9% and -36.9%; in experiment [4], 15.9% and -12.3%; in experiment [5], 20.8% and -8.35%; in experiment [6], 19.7% and -3.55%.
`CC1C(c2ccccc2)OCCN1C(N)=S` (stereo not given): the growth inhibition is 21.9% in experiment [1]; 1% in experiment [2]; 52.4% in experiment [3]; 17.9% in experiment [4]; 24.1% in experiment [5]; 23.3% in experiment [6].
In the case of `CC(=O)NNC(=O)C(N)Cc1ccc(O)cc1` (stereo not given), the growth inhibition was 13.5% in experiment [1]; 23.1% in experiment [2]; 40.5% in experiment [3]; 12.2% in experiment [4]; 2.95% in experiment [5]; 14.8% in experiment [6].
Consider `CNc1cc([N+](=O)[O-])ccc1Br`, for which the growth inhibition in experiment [1] is 10.2%; in experiment [2], 4.2%; in experiment [3], -1.1%; in experiment [4], -2.95%; in experiment [5], 7.5%; in experiment [6], -14.9%.
Take `C=CCC(C)(O)CCC(C)(O)CC=C` (stereo not given): the growth inhibition in experiment [1] was -1.95%; in experiment [2], -14.6%; in experiment [3] it was -8.3%; in experiment [4], 1.2%; in experiment [5], 0.95%; in experiment [6], 8.2%.
As for `CC1(C)CC[C@]2(C(=O)O)CCC3(C)C(=CCC4[C@@]5(C)CC[C@H](OC6OCC(O)C(O)C6OC6OC(CO)C(O)C(O)C6O)C(C)(C)C5CC[C@]43C)C2C1` (stereo not given in full), the growth inhibition in experiment [1] is 84.8% (active); in experiment [2] it was 85.2% (active); in experiment [3], 89.8% (active); in experiment [4] it was 87.7% (active); in experiment [5], 88.5% (active); in experiment [6], 87.5% (active).
On to `Cc1cc(C)c(C(=O)Cc2ccccc2)c(C)c1`, for which the growth inhibition was 18.4% in experiment [1]; 15.6% in experiment [2]; 20.2% in experiment [3]; 12.4% in experiment [4]; 11.4% in experiment [5]; 9.45% in experiment [6].
Take `COc1ccc(C(=[N+]=[N-])c2ccc(OC)cc2)cc1`: the growth inhibition in experiment [1] is -4.65%; in experiment [2] it was -6.85%; in experiment [3], 7.35%; in experiment [4] it was -48.2%; in experiment [5] it was -10.1%; in experiment [6] it was 4.75%.
In the case of `CCn1c2ccccc2c2ccccc21`, the growth inhibition in experiment [1] was 27.2%; in experiment [2], -6%; in experiment [3] it was -10.2%; in experiment [4], 13.8%; in experiment [5], -8.15%; in experiment [6], 17.4%.
Take `CCOC(=O)/C(C#N)=C/c1cccc([N+](=O)[O-])c1`: the growth inhibition is 4.9% in experiment [1]; 4.8% in experiment [2]; 7.05% in experiment [3]; -11.6% in experiment [4]; 34.1% in experiment [5]; 31.2% in experiment [6].
Regarding `O=C(NNC(=O)c1ccc(Cl)c(Cl)c1)c1ccccc1`, the growth inhibition in experiment [1] was -13.8%; in experiment [2], 3.1%; in experiment [3] it was -6.05%; in experiment [4] it was -7.95%; in experiment [5] it was 2.75%; in experiment [6] it was -15.9%.
For the compound `O=[N+]([O-])/C=C/c1cn(CCCCCCCCCCCCn2cc(/C=C/[N+](=O)[O-])c3ccccc32)c2ccccc12`, the growth inhibition in experiment [1] is -1.5%; in experiment [2], -24.6%; in experiment [3], -3.9%; in experiment [4], 6.45%; in experiment [5], -19.4%; in experiment [6] it was -13.6%.
For `CCCCCCCC/C=C\CCCCCCCC(=O)NC(C)(C)C(=O)O`, the growth inhibition in experiment [1] is -16.2%; in experiment [2], -15.7%; in experiment [3] it was -9.5%; in experiment [4] it was 62.6%; in experiment [5], 32.2%; in experiment [6], -36.4%.
Regarding `CCCCOc1ccc(Nc2cc(Cl)ccc2C(=O)O)cn1`, the growth inhibition in experiment [1] is -29.2% and 48.1%; in experiment [2], -14.2% and 23.7%; in experiment [3], -25.6% and 44.4%; in experiment [4], -12.6% and 37.7%; in experiment [5], -36.1% and 35%; in experiment [6] it was -22.6% and 25.1%.
For `CC1=N/C(=C\c2cccc([N+](=O)[O-])c2)C(=O)O1`, the growth inhibition was -6.9% in experiment [1]; -30.8% in experiment [2]; 5.1% in experiment [3]; 3.35% in experiment [4]; -10.7% in experiment [5]; 13.5% in experiment [6].

The values above are taken from PubChem BioAssay (NCI).
